Here are results for 8 compounds from PubChem BioAssay (Tox21).

A short description of test [1]: qHTS assay to test for compound auto fluorescence at 535 nm (green) in HEK293 cells (AID 720680). (In general: Quantitative high-throughput screening tests each substance at several concentrations.)
Test [2] is described as follows: qHTS assay to test for compound auto fluorescence at 460 nm (blue) in HEK293 cell free culture (AID 720681). The essentials: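 Blue fluorescence (Ex 405/Em 460 nm, triamterene-equivalent) was read immediately after pin transfer of compound or DMSO into medium (DMEM, 10% FBS) without cells.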
The nature of test [3]: qHTS assay to test for compound auto fluorescence at 535 nm (green) in HEK293 cell free culture (AID 720682). The gist of the method: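 No cells present: wells hold DMEM supplemented with 10% FBS, into which compound or vehicle is pinned. Green emission is then recorded (485 nm excitation, 535 nm emission) and scaled to fluorescein.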
A short description of test [4]: qHTS assay to test for compound auto fluorescence at 590 nm (red) in HEK293 cell free culture (AID 720683). The essentials:
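Red-channel autofluorescence of compounds in culture medium (DMEM, 10% FBS), no cells, measured at 540/590 nm. Rose Bengal sodium is the reference fluorophore for equivalence.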

Test [5] can be described thus: qHTS assay to test for compound auto fluorescence at 590 nm (red) in HepG2 cell free culture (AID 720684). The essentials:
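Plate contents were MEM with 10% FBS plus test compound or DMSO, no cells. Fluorescence was recorded with 540 nm excitation and 590 nm emission.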

A short description of test [6]: qHTS assay to test for compound auto fluorescence at 460 nm (blue) in HepG2 cell free culture (AID 720685). The gist of the method:
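Compound (23 nL) or DMSO pinned into cell-free MEM with 10% FBS; blue fluorescence read at 405/460 nm excitation/emission, expressed as auto-fluorescence equivalency to triamterene.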

A short description of test [7]: qHTS assay to test for compound auto fluorescence at 535 nm (green) in HepG2 cell free culture (AID 720686).
A short description of test [8]: qHTS assay to test for compound auto fluorescence at 460 nm (blue) in HepG2 cells (AID 720687). The gist of the method:
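Blue-channel autofluorescence (Ex/Em 405/460 nm, triamterene-equivalent) was measured after 1 hr compound exposure at 37 C, 5% CO2. Cells were HepG2, plated overnight at 37 C in MEM plus 10% FBS.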

Test [9] deals with Glucocorticoid receptor (Homo sapiens) (UniProt P04150). As to the kind of experiment: qHTS assay to identify small molecule antagonists of the glucocorticoid receptor (GR) signaling pathway (AID 720692; active = well fitted inhibition curve with a large enough effect in the signal ratio in the repeat runs, not every such curve was filed as active; the % refers to the signal ratio). The essentials: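 Dexamethasone (5 nM final) stimulated a stably integrated GRE-beta-lactamase reporter in HeLa cells during 18 h co-incubation with compounds; signal was quantified as fluorescence intensity of B/G FRET substrate after 2 h.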
Chain of Glucocorticoid receptor (Homo sapiens) (P04150 whole entry, looked up): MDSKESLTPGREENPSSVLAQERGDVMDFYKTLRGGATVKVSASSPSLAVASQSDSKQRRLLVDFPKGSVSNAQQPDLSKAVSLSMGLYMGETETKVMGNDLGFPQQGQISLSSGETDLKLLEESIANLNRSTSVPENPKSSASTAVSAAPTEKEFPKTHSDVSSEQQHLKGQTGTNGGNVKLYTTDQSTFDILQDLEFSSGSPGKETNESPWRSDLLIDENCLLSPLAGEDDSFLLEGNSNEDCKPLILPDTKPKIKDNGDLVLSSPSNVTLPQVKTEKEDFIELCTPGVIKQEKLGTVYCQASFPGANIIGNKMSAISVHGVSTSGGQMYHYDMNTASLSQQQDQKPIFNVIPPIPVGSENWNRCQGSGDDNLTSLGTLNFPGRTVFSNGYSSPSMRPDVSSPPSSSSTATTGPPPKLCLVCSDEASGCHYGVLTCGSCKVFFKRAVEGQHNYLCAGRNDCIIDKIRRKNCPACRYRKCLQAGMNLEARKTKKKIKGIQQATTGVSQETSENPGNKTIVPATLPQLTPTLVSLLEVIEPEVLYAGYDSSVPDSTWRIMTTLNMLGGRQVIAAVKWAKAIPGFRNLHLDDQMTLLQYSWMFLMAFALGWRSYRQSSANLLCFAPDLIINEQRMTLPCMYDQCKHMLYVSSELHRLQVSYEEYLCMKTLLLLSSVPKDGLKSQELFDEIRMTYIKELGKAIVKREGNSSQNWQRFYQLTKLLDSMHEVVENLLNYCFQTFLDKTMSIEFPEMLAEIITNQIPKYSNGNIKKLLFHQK

Test [10] in a line: qHTS assay to identify small molecule antagonists of the glucocorticoid receptor (GR) signaling pathway - cell viability counter screen (AID 720693). Also: nearly all actives have a fitted effect of over 55% in size.
A short description of test [11]: qHTS assay for identifying genotoxic compounds that show differential cytotoxicity against isogenic chicken DT40 cell lines with known DNA damage response pathways - Rev3 mutant cell line (AID 743014). Also: nearly all actives have a fitted effect of over 55% in size. Also: potency is read from the fitted curve at half-maximal effect.
Test [12] in a line: qHTS assay to identify small molecule antagonists of the androgen receptor (AR) signaling pathway - cell viability counter screen (AID 743033; also: nearly all actives have a fitted effect of over 45% in size).
In test [13] the target is Androgen receptor (Homo sapiens) (UniProt P10275). Briefly: qHTS assay to identify small molecule agonists of the androgen receptor (AR) signaling pathway using the MDA cell line (AID 743040; also: nearly all actives have a fitted effect of over 20% in size). The gist of the method: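 After a 5 h incubation at 37C and 0% CO2, MDA-kb2 reporter cells were dosed with compounds in DMSO and kept 16 h under the same conditions. Luciferase activity was then read as luminescence with ONE-Glo.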
Chain of Androgen receptor (Homo sapiens) (P10275 whole entry, looked up): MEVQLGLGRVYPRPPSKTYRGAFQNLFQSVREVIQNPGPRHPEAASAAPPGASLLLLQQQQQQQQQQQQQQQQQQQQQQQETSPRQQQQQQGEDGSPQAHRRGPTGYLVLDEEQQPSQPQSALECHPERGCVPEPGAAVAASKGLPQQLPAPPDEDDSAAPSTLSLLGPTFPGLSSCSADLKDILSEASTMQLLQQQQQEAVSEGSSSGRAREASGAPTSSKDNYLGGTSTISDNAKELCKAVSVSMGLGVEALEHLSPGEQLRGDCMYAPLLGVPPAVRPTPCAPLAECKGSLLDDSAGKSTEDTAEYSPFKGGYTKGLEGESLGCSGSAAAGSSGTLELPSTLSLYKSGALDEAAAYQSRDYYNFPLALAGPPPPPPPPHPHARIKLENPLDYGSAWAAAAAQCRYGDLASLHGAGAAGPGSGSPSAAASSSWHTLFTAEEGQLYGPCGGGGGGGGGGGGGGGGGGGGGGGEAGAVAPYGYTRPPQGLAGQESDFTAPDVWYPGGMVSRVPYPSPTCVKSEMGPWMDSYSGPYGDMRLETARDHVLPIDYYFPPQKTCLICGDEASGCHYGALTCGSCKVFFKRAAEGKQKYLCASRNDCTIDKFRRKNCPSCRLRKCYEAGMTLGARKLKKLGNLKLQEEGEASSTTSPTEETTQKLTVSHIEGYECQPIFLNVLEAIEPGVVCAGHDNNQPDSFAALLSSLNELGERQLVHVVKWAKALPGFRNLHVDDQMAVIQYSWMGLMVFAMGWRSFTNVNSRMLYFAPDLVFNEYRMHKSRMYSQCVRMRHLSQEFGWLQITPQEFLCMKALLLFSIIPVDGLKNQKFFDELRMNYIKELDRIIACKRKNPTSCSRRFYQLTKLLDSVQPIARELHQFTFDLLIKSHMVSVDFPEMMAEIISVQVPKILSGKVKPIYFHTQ

The nature of test [14]: qHTS assay to identify small molecule antagonists of the androgen receptor (AR) signaling pathway using the MDA cell line - cell viability counter screen (AID 743041; also: nearly all actives have a fitted effect of over 45% in size). The essentials:
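R1881-driven MDA-kb2 AR-luc cells, 3,000/well, were dosed with library compounds for 16 h; cell health came from CellTiter-Fluor fluorescence in the reporter wells.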

Test [15] deals with Androgen receptor (Homo sapiens) (UniProt P10275). As to the kind of experiment: qHTS assay to identify small molecule antagonists of the androgen receptor (AR) signaling pathway using the MDA cell line (AID 743042; also: nearly all actives have a fitted effect of over 55% in size). The gist of the method: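 Antagonist mode: compounds plus R1881 agonist added to MDA-kb2 AR-luc cells, incubated 16 h at 37C. Luciferase reporter luminescence quantified, with multiplexed CellTiter-Fluor readout for cell viability.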

In test [16] the target is Glucocorticoid receptor (Homo sapiens) (UniProt P04150). Briefly: qHTS assay to identify small molecule agonists of the glucocorticoid receptor (GR) signaling pathway (AID 720691; active = well fitted activation curve with a large enough effect in the signal ratio in the repeat runs, not every such curve was filed as active; the % refers to the signal ratio). The essentials:
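Reporter read-out: fluorescence intensity following 2 h room-temperature LiveBLAzer B/G FRET substrate loading. Prior step: GR-bla HeLa cells held 4 h, then treated 18 h at 37 C.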

Test [17] can be described thus: qHTS assay for identifying genotoxic compounds that show differential cytotoxicity against isogenic chicken DT40 cell lines with known DNA damage response pathways - wild type cell line (AID 743012). Also: nearly all actives have a fitted effect of over 60% in size. The essentials:
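Using parental DT40 (300 cells/well), compounds delivered in DMSO incubate 40 h at 37 C/5% CO2. CellTiter-Glo reagent then stands 30 min at room temperature, and luminescence gives cell viability.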

Test [18] is described as follows: qHTS assay for identifying genotoxic compounds that show differential cytotoxicity against isogenic chicken DT40 cell lines with known DNA damage response pathways - Rad54/Ku70 mutant cell line (AID 743015). Also: nearly all actives have a fitted effect of over 60% in size.
Test [19] in a line: qHTS assay to identify small molecule antagonists of the thyroid receptor (TR) signaling pathway - cell viability counter screen (AID 743064). Also: nearly all actives have a fitted effect of over 50% in size. The gist of the method: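 Rat GH3 pituitary tumor cells stably expressing two TR response elements driving luciferase were plated, rested 4 h, then dosed with library compounds and T3 (1 nM final). After 23.5 h at 37 °C, CellTiter-Fluor was added for 30 min and fluorescence recorded.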

Test [20] deals with Androgen receptor (Homo sapiens) (UniProt P10275). Briefly: qHTS assay to identify small molecule antagonists of the androgen receptor (AR) signaling pathway (AID 743035; active = well fitted inhibition curve with a large enough effect in the signal ratio in the repeat runs, not every such curve was filed as active; the % refers to the signal ratio). The essentials:
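Using qHTS, AR-UAS-bla GripTite HEK293 cells received compound, then R1881, and were cultured 16 h at 37C/5% CO2 before a 2 h room-temperature LiveBLAzer B/G FRET substrate step and fluorescence measurement.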

A number with no mark means an inactive call. Records with an inconclusive call do not appear. The source made the active and inactive calls. Unless noted, calls follow the shape of the dose curve; as a rule, active = well fitted curve in the direction sought with a large enough effect in the repeat runs; inconclusive = weak or mixed curves; inactive = no such curve, though single readings can be large; an effect the other way counts as inactive or inconclusive.
% is scaled to controls: 0 for no effect and ±100 for the full control effect.

For `CSC(=O)c1cccc2nnsc12`, the outcome in test [1], in [2], in test [3], in [4], in test [5] and in test [6] was inactive. Besides, the call in test [7], in test [8], in [9], in [10], in test [12] and in test [13] was inactive. Besides, the result in [14] and in [15] was inactive. Also, the Potency in [11] was 21.7 µM (active).
For the compound `CCOC(=O)CC(C(C)=O)C(C)=O`, the compound was classed as inactive in test [1], in test [2], in test [3], in test [4], in test [5] and in test [6]. Moreover, the result in test [7], in test [8], in [12] and in [14] was inactive. Also, the Potency entry in test [16], in test [17], in [11], in test [18] and in [19] was “inactive” each time.
As to `N=C(N)N1CCc2ccccc2C1`, the result in test [1], in test [2], in test [3], in test [4], in [5] and in [6] was inactive. The compound was called inactive in test [7], in test [8], in test [10], in test [12] and in [14]. Also, the Potency result in test [16], in test [17], in test [11], in [18] and in [19] was “inactive” throughout.
For `COc1cnc(NS(=O)(=O)c2ccc(N)cc2)nc1`, the fluorescence, % of fluorescein in test [1] was -0.0702% [at 18.6 µM]. In addition, the fluorescence, % of fluorescent control in test [2] is 0.0732% [at 18.6 µM]; in test [4], -0.0163% [at 18.6 µM]; in test [6], 0.0024% [at 18.6 µM]; in test [8], 0.0082% [at 18.6 µM]. For the same compound, the activity change in [3] is -0.0115% [at 18.6 µM]. Further, in test [5], the fluorescence, % of Rose Bengal was 0.414% [at 18.6 µM]. In addition, in [7], the fluorescence, % of fluorescein control was 0.0043% [at 18.6 µM]. For the same compound, the Potency entry in test [16], in test [11] and in [19] was “inactive” each time. For the same compound, the call in test [10], in [12] and in test [14] was inactive.
As to `O=C(O)P(=O)(O)O`, the compound was called inactive in [1], in test [2], in test [3], in test [4], in test [5] and in test [6]. Besides, the call in test [7], in [8], in test [10] and in test [12] was inactive. The Potency entry in test [16], in test [17], in [18] and in [19] was “inactive” each time.
As to `CCN(CC)CC`, the outcome in test [1], in test [2], in [3], in [4], in test [5] and in [6] was inactive. Also, the result in [7], in test [8], in test [10], in test [12] and in test [14] was inactive. For the same compound, the Potency result in test [16], in [17], in test [11], in test [18] and in [19] was “inactive” in each case.
Take `COC(=O)c1ccccc1Cl`: the compound was called inactive in [1], in test [2], in test [3], in [4], in test [5] and in test [6]. The result in [7], in test [8], in test [10] and in test [14] was inactive. The Potency result in test [16], in test [17], in test [11], in test [18] and in [19] was “inactive” throughout.
Turning to `C/C(Cl)=C/CCl`, the call in [1], in [2], in test [3], in test [4], in test [5] and in test [6] was inactive. In addition, the compound was classed as inactive in test [7], in test [8], in test [10], in test [12], in [20] and in [14]. Besides, the outcome in [15] was inactive. Moreover, the Potency result in test [17], in test [11], in [18] and in test [19] was “inactive” in each case.
